# Data taken from PubChem BioAssay AID488969 (Vanderbilt High Throughput Screening Facility, 2010).
# Over roughly 110,000 compounds, “z-score” has its median near -0.1; the highest 2% begin near 2. Shown is part of a subset that was picked to be rich in the highest values. Active and inactive are the calls of the source.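 Rule for the calls: active = z-score in the third read window above 3 or below -3; inactive = the rest.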
# Molecular target: Metabotropic glutamate receptor 8 (Rattus norvegicus) (UniProt P70579)
# Sequence (P70579 whole entry, looked up): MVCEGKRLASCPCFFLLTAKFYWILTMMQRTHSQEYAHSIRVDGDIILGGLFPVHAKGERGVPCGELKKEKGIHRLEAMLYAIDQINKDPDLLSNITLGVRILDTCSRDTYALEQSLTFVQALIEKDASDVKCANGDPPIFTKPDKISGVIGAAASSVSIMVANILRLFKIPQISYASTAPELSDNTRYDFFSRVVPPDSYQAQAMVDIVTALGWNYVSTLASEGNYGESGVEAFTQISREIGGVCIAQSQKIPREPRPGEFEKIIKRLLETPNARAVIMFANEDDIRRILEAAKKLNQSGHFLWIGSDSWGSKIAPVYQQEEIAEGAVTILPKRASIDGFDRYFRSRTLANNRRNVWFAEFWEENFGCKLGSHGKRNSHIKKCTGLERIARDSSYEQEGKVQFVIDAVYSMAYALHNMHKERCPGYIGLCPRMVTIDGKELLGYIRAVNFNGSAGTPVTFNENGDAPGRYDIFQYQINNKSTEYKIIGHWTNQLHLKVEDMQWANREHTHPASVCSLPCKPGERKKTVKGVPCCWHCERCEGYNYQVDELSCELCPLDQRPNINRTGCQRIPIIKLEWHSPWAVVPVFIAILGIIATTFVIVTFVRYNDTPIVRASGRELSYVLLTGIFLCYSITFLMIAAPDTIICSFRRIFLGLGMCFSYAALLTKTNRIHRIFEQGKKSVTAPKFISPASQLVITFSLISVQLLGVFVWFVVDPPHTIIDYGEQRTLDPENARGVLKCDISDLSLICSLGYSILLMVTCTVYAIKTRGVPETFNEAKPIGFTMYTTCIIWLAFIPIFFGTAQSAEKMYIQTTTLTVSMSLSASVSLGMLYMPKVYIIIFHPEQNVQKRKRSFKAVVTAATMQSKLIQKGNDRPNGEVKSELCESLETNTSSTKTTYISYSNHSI
# Assay: rat mGluR8 modulators via GIRK flux, primary screen, cell-based, thallium flux, HTS (AID 488969)
# Details: HEK293 rat mGluR8, GIRK (G protein-gated inwardly rectifying potassium channel) thallium flux, FluoZin2; at 10 µM; stronger effect = higher value; submaximal glutamate (EC20) added with thallium
row,SMILES,z-score
1,CC(C)[C@H](NC(=O)c1ccccc1F)C(=O)Nc1nc2c(s1)CCCC2,2.3
2,CCc1cccc(CC)c1NC(=O)CSc1nnc(C(C)C)n1CC,0.342
3,O=C(NCC1CCCO1)C(c1cccs1)N(Cc1ccccc1Cl)C(=O)c1ccc(-c2ccccc2)[nH]1 (centres undefined),2.14
4,Cc1ccc(Cl)cc1NC1=C/C(=N\S(=O)(=O)c2cccs2)c2ccccc2C1=O,-0.209
5,FC(F)(F)c1ccc(Cl)c(NC(=S)N/N=C/c2ccccc2C(F)(F)F)c1,1.14
6,CC(=O)C1=C(C)NC(SCC(=O)c2ccccc2)=C(C#N)C1c1ccco1 (centres undefined),-1.16
7,Cn1c(O)c(C=NCC2CCNCC2)c(=O)n(C)c1=O,0.695
8,COc1ccc(OCC(=O)NC(=S)Nc2ccc(N3CCOCC3)c(Cl)c2)cc1,2.19
9,Cc1cc(C)n(-c2nc3ccccc3nc2Nc2ccc(CC(=O)O)cc2)n1,1.13
10,CCN(CC)S(=O)(=O)c1ccc(-c2nnc(SCC(=O)Nc3ccc(OC)c(OC)c3)o2)cc1,0.581
11,COCCCNCCOCCSc1ccc(Cl)cc1,0.918
12,CC(C)c1nnc(NC(=O)CCC(=O)NCc2ccc3c(c2)OCO3)s1,0.746
13,N=c1c2c3c(sc2ncn1CCCO)CCCC3,-0.123
14,CC(=O)Nc1cccc2c1C(=O)N(c1cccc(C)c1)C2=O,3.13 (active)
15,Cc1ccc(S(=O)(=O)NC(CC(C)C)C(=O)NCc2ccco2)cc1 (centres undefined),0.0163
16,Cc1sc(NC(=O)c2ccco2)c(C(=O)c2ccc(Cl)cc2)c1C,-0.135
17,CCc1ccc(S(=O)(=O)N2CC(=O)Nc3ccccc32)cc1,-0.195
18,O=C(COc1ccccc1)NC(=S)Nc1ccc2c3c(cccc13)CC2,4.29 (active)
19,Cc1cccc(NC(=O)C2Cc3ccccc3CN2C(=O)OCc2ccccc2)c1C (centres undefined),-0.188
20,COc1ccc(-c2csc(NC(=O)CN3C(=O)CCC3=O)n2)cc1OC,-0.147
21,CCCCn1c(N)c(-c2nc3ccccc3s2)c2c([N+](=O)[O-])nn(C)c(=O)c21,1.31
22,CCN(CC)S(=O)(=O)c1cccc(-c2n[nH]c(=S)n2/N=C/c2ccc(C(=O)OC)cc2)c1,3.19 (active)
23,FC(F)Sc1ccc(NC(=S)NCC2CCCCC2)cc1,-0.233
24,S=C(NCc1ccncc1)Nc1cccc(Cl)c1,-0.135
25,CCCn1nnnc1NC(=O)c1cccs1,0.876

row,SMILES,z-score
1,C=CCNC(=S)Nc1nc2c(cc1C(=O)OCC)CCCC2,7.76 (active)
2,Cn1c(SCCOc2cccc(Cl)c2)nnc1-c1ccncc1,-0.17
3,O=C(CSc1nnc(-c2ccccn2)n1Cc1ccco1)c1ccccc1,1.88
4,Cc1ccc(-c2cc(-c3ccccc3C)[nH]n2)c(O)c1,-0.115
5,Cc1nn(CC(=O)NCc2ccc(OC(C)C)cc2)c(=O)c2cc3occc3n12,-0.4
6,CC(NC(=O)Nc1nnc(C(F)(F)F)s1)N1C(=O)C2C3C=CC(C3)C2C1=O (centres undefined),0.0447
7,Cc1ccc(C(=O)CNc2cccc(Cl)c2)cc1,-0.0331
8,CCCN(CCC)CCNC(=O)C(NS(=O)(=O)c1ccc2c(c1)CCC(=O)N2)c1ccccc1 (centres undefined),10 (active)
9,O=C(CC(c1ccco1)C1CCCCC1=O)c1ccccc1 (centres undefined),-0.656
10,CCOC(=O)c1cc(-c2ccc(OC(F)F)cc2)nc2nc(SC)[nH]c(=O)c12,-0.208
11,Cc1cc(/C=C2\C(=N)N3C(SCc4ccccc4)=NSC3=NC2=O)c(C)n1Cc1ccccc1,0.143
12,COCCCNC(=O)CS(=O)(=O)Cc1nc(-c2cccc(OC)c2)oc1C,0.565
13,C=CCN1C(=O)C2C(C(=O)NC3CCCCC3)C3C=CC2(O3)C1C(=O)NC1CCCC1 (centres undefined),-0.014
14,CCOc1ccc(C(=O)NC(=S)N(Cc2ccccc2)Cc2ccccc2)cc1,11.7 (active)
15,CC(C)CC(=O)NC(=S)Nc1nc(-c2cccc3ccccc23)cs1,2.97
16,Cc1ccc2c(CC(=O)NC3CCCc4ccccc43)coc2c1 (centres undefined),4.11 (active)
17,COc1ccc(S(=O)(=O)N(CCN2CCOCC2)Cc2cc(OC)ccc2OC)cc1,-0.389
18,CCC(C)n1c(SCC(=O)NC(=O)Nc2ccc3c(c2)OCCO3)nc2ccccc2c1=O (centres undefined),4.47 (active)
19,CCSc1nnc(NC(=O)C(C)Sc2nc3ccccc3[nH]2)s1 (centres undefined),1.73
20,Cc1ccc(Cn2cc(S(=O)(=O)c3ccc(Cl)cc3)c(=O)c3cc(F)ccc32)cc1,-0.041
21,COc1cccc(-c2nc(=S)c3c(n2Cc2ccco2)CCCC3)c1,0.708
22,Cc1ccc(C)c(-c2cc(C(=O)NCc3cccs3)c3ccccc3n2)c1,-0.0338
23,C=CCNC(=O)NC(=S)c1ccccc1,3.72 (active)
24,COc1ccc(CN(Cc2nc3ccccc3c(=O)[nH]2)C(=O)NC2CCCCC2)cc1,-0.301
25,CCc1nnc(N/N=C/c2ccc(N3CCC(C)CC3)c([N+](=O)[O-])c2)n1N,-0.0832

row,SMILES,z-score
1,CCN(CC)CCNC(=O)c1cc2c(=O)n(C)c3ccccc3c2n1C,1.25
2,CCOC(=O)c1ccccc1N1C(=O)CSC1=S,-0.0781
3,CC(C)(C)CC(C)(C)NC1=CC(=O)OC12CCCCC2,-0.189
4,CCCCNC(=O)Cn1nc([N+](=O)[O-])c([N+](=O)[O-])c1C,-0.27
5,COC(=O)c1cc(OC)c(OC)cc1NC(=O)Nc1ccccc1OC,-0.56
6,O=C(NC(=S)NCCc1ccccc1)c1ccccc1,1.9
7,O=S1(=O)C=C(SCc2ccccc2)Nc2ccccc21,-0.11
8,CCOC(=O)Cn1c(=N)n(Cc2ccccc2)c2ccccc21,0.46
9,COc1cc(NCCCCCCCN)c2ncccc2c1,2.78
10,Cn1nnnc1SCC(=O)Nc1ccccc1C(=O)NCc1ccccc1,0.00964
11,O=C(NC(=S)N1CCN(c2ccc(Cl)cc2[N+](=O)[O-])CC1)c1cccs1,9.46 (active)
12,N#CCCn1cc(/C=N/O)c(-c2ccccc2)n1,0.0606
13,CC(C)CNC(=S)NNC(=O)c1ccc(OC(F)F)cc1,-0.0885
14,Cc1nc(SC2CCOC2=O)c2c(C)c(C)sc2n1 (centres undefined),4.12 (active)
15,COC(=O)c1ccc(OC(=O)c2ccccc2F)cc1,0.198
16,CC(C)NC(=S)N/N=C1\CCCCc2ccccc21,-0.471
17,Cc1cc(C(=O)N2CCC(Cc3ccccc3)CC2)ccc1[N+](=O)[O-],-0.573
18,Cn1c(Cc2ccccc2)nnc1SCC(=O)NC1CCCCC1,0.0891
19,Cc1cc(/C=C2/NC(=O)NC2=O)c(C)n1-c1ccccn1,-0.389
20,O=C(N/N=C/c1ccccn1)c1ccc(Br)cc1,1.82
21,Cc1ccc(Cn2c(SCC(=O)N/N=C/c3ccc(C)o3)nc3ccccc32)cc1,-0.169
22,O=Cc1cn(-c2ccccc2)nc1-c1ccc2c(c1)OCCO2,-1.11
23,CCCCn1c(Cc2ccccc2)nnc1SCC(=O)N1CCOCC1,-0.257
24,COc1ccc(C(=O)Cn2c(Br)nc3c2c(=O)n(C)c(=O)n3C)cc1OC,-0.137
